Rows were chosen to be rich in hits. Some 4.8% of all compounds tested hit in one or more screens of this group.
Calb FLC – affects C. albicans growth with fluconazole. C. albicans CaCi-2 (fluconazole-resistant clinical isolate) + fluconazole, Alamar Blue growth, 48 h. 300,000 tested, 0.57% active. growth inhibition, % (no concentration beside the values). AID 1979;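 active = growth inhibition above about 58% in most replicates, limit read from the data, passing the limit was not always enough; inconclusive = exactly half the replicates above a set limit; inactive = most replicates below a set limit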;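 note: all wells also contain fluconazole at 8 µg/ml as a sub-toxic cotreatment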
MPTP inh – blocks calcium-induced mitochondrial swelling. 360,000 tested, 1.4% active. isolated mouse mitochondria, Ca2+ swelling absorbance, 30 min. inhibition, % at 10 µM;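 active = inhibition of 50% or more, scaled per plate between neutral and stimulator controls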
Beta cell apopt – blocks beta cell apoptosis; INS-1E cytokine-induced death, ATP luminescence, 48 h; percent of positive-control rescue, neutral wells zero; 300,000 tested, 0.8% active; protection from apoptosis, % (concentration not given with the values);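 active = Every replicate reaches about 75%, or at least half do and their mean reaches it too, limit read from the data; inconclusive = At least half of replicates reach the limit but their mean does not; inactive = Under half of replicates reach the limit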;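 note: higher means more ATP so stronger rescue from cytokine killing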
CSC inhib – cancer stem cell inhibition | cancer stem cell-like cells viability, luminescence | inhibition, % at 7.5 µM | 300,000 tested, 1.1% active | AID 2717; in the data active = inhibition above about 75%; inconclusive = no clear call, values can overlap the other calls; tested in HMLE shEcad cells
Mdm2-MdmX inh – inhibitors of human Mdm2/MdmX interaction | O15151+Q00987 | SaOS-2 split-luciferase Mdm2/MdmX complementation, luminescence | inhibition, % at 8 µM | 330,000 tested, 3% active | AID 485346;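 active = inhibition of at least 50% at 8 µM in the primary screen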
Target sequence (O15151 whole entry, looked up): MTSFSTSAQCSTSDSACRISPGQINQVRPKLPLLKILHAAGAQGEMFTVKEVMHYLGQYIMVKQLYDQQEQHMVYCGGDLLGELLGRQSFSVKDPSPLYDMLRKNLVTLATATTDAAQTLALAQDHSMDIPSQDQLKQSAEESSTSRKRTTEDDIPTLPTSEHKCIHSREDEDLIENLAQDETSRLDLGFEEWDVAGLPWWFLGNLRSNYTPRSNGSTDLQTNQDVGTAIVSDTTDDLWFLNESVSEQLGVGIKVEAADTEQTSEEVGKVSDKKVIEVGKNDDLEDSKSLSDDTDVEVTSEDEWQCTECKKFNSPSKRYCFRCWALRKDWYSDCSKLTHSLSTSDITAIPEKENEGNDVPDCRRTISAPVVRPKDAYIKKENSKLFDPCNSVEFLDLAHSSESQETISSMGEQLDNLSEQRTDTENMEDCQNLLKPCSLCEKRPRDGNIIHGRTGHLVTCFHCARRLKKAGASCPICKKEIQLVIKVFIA
Target sequence (Q00987 whole entry, looked up): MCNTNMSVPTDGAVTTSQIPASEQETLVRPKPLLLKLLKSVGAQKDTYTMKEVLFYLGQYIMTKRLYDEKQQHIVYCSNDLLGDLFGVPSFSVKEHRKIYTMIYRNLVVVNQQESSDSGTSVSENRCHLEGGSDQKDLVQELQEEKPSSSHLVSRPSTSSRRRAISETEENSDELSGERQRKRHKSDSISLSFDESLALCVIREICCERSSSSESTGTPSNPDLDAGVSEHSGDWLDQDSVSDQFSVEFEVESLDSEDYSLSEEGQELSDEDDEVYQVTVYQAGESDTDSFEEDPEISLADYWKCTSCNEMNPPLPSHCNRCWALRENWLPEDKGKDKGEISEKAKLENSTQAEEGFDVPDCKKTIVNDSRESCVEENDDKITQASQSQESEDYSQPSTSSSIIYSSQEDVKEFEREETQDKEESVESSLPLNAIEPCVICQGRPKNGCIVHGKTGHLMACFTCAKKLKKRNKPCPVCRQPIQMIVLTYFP
MPTP counter – Rhodamine 123 counter-screen of mitochondrial pore hits; inhibition, % at 10 µM; shares compounds with MPTP inh; AID 624504; 5,000 tested, 78% active; isolated mitochondria, membrane potential, Rhodamine 123 fluorescence; in the data active = inhibition above about 22%
MPTP swell DR – dose response confirmation of mitochondrial permeability transition pore inhibitors. shares compounds with MPTP inh. isolated mitochondria swelling, absorbance. 780 tested, 58% active. IC50, µM; in the data active = IC50 below about 20 µM
MPTP counter DR – counter-screen for mitochondrial permeability transition pore inhibitors, dose response | shares compounds with MPTP inh | isolated mitochondria counterscreen, fluorescence read-out | IC50, µM | 780 tested, 49% active; in the data active = IC50 below about 80 µM
A number is an active result; . = inactive; ? = inconclusive; / = no result given.

SMILES	Calb FLC	MPTP inh	Beta cell apopt	CSC inhib	Mdm2-MdmX inh	MPTP counter	others
O=C(NNc1ccc([N+](=O)[O-])cn1)Nc1ccc(N=Nc2ccccc2)cc1	/	91	/	/	/	64
CC(C)(C)n1nnnc1C(c1cccs1)N1CCN(c2ccccc2)CC1 (stereo not given)	?	.	/	.	.	/
O=C(Nc1ccc(Cl)c(Cl)c1)N1CCOCC1	.	.	.	.	.	/
CN(C)CC(C)(C)CNS(=O)(=O)c1ccc(OC(F)(F)F)cc1	.	.	.	.	.	/
O=c1[nH]c(NCc2ccccc2)nc2c1CCC2	.	.	.	.	.	/
CCOc1cc(CNCCSc2nnnn2C)cc(Br)c1OCc1ccc(F)cc1	.	92.6	.	.	.	.	MPTP swell DR=.;MPTP counter DR=22.8
Cc1ncc(CO)c(CNc2ccc(Oc3ccccc3)cc2)c1O	.	.	.	.	.	/
Cc1ccc(-c2nc3ccc([N+](=O)[O-])cc3[nH]2)cc1	.	76	.	.	.	82
CCCN1CCC(NC(=O)Nc2ccc(Br)cc2)CC1	.	61	.	.	.	76
O=C(C(=O)c1cc(Br)ccc1O)c1cc(Br)ccc1O	/	95	/	/	/	97
O=C(c1ccccc1)N1CCN(c2ncnc3sc4c(c23)CCC4)CC1	.	53	.	.	.	45
O=C(Nc1nc(-c2ccccc2)cs1)c1ccc(Br)o1	.	82	.	.	.	21
CC(C)CC(=O)NC(=S)Nc1ccc(N2CCN(C(=O)c3cccs3)CC2)cc1	.	93	.	.	.	64
CCCn1c2ccccc2c2cnn(CC(=O)N3CCOCC3)c(=O)c21	.	.	.	.	.	/
Cc1cc(C)nc(SCC(=O)Nc2ccc(N3CCOCC3)c(Cl)c2)n1	/	60.8	/	.	.	78.3
Cc1cc(C)cc(NC(=O)Nc2ccc(-n3ccc(C(F)(F)F)n3)cc2)c1	.	87	.	104	.	83
O/N=C/c1ccnc(SCc2ccccc2)n1	.	.	/	.	.	/
Oc1ccc(Cl)cc1CNc1cccc2cccnc12	.	.	.	.	.	/
CCOC(=O)C1(C)CCCN1C(=O)c1snnc1C (stereo not given)	/	.	/	/	/	/
COC(=O)[C@]12CCCCC=C1N(CCc1ccc(OC)c(OC)c1)C(=O)[C@H](CC(=O)N1CCCCC1)C2	/	.	/	/	/	/
CC(=O)N1CCCc2cc(S(=O)(=O)NCCC3=CCCCC3)ccc21	.	51	.	.	.	23
S=C(Nc1cccc(Cl)c1)NC1CCCCC1	.	98.8	.	.	.	107.5
COC(=O)[C@@]12C[C@@H](CC(=O)NCc3ccccc3)C(=O)N(Cc3ccc4c(c3)OCO4)C1=CCC(C)(C)C2	/	.	/	/	/	/
CSc1ccccc1CNC(=O)C1(C)CCCN1CC(C)C (stereo not given)	/	.	/	/	/	/
CN1CCN(C2Cc3ccccc3Sc3ccc(Cl)cc32)CC1 (stereo not given)	/	87.3	.	.	.	.	MPTP swell DR=6.83;MPTP counter DR=44.8
SMILES	Calb FLC	MPTP inh	Beta cell apopt	CSC inhib	Mdm2-MdmX inh	MPTP counter	others
Cc1ccc(Sc2cc(NCCCO)c([N+](=O)[O-])c3nonc23)cc1	.	72	.	.	.	34
O=C(CSc1nnc(Cn2nnc3ccccc32)o1)N(Cc1ccc(Cl)cc1)c1ccccc1	.	95.5	99.1	.	.	103.3
CC(=O)c1ccc(N2CCN(C(=O)C3CCN(S(=O)(=O)c4ccc5c(c4)CC(C)N5C(C)=O)CC3)CC2)cc1 (stereo not given)	.	.	.	.	.	/
CC(C)c1nc(N2CCN(C(=O)c3ccco3)CC2)c(C#N)c2c1COC(C)(C)C2	.	.	/	.	.	/
COc1cc(-c2cc(C(=O)Nc3ccc(O)cc3)c3ccccc3n2)cc(OC)c1OC	.	.	.	.	.	/
O=C(Nc1ccn(CCCNC2CCN(Cc3ccccc3)CC2)c(=O)n1)OCc1ccccc1	/	.	/	/	/	/
Fc1c(F)c(C(F)(F)F)c(F)c(F)c1N/N=C\c1cccs1	.	87.0	.	.	.	69.9
Cc1ccc(F)c(S(=O)(=O)NC(=O)C2(C)CCN2C(=O)c2ccccc2)c1 (stereo not given)	/	.	/	/	/	/
C/C(=N\Nc1cc(N2CCOCC2)ncn1)c1ccccc1	.	.	.	.	.	/
COc1ccc(OC)c(N2CC(O)=C(c3nc4ccccc4s3)C2=N)c1	.	.	.	.	.	/
O=C(c1ccc(NC(=S)Nc2ccc(Cl)c(Cl)c2)cc1)N1CCCC1	.	103.0	.	.	/	92.0
CCCCn1nnnc1C1(C)CCC(=O)N1CCOC (stereo not given)	/	.	/	/	/	/
CCCCNC(=O)c1nc(C2CCN(S(=O)(=O)c3c(F)cccc3F)CC2)oc1-c1ccccc1	/	.	/	/	/	/
CCCc1ccc(C(=O)NC(=O)c2ccccc2O)cc1	.	59.2	.	.	.	91.2
O=C(CCl)NN1C(=O)NC(c2ccccc2)(c2ccccc2)C1=O	.	.	.	.	.	/
COC(=O)c1c(N)[nH]c(C(=O)c2ccccc2)c1-c1ccc(Cl)cc1	/	.	/	/	/	/
CC(C)NC(=O)c1cc(C2CCCCN2C(=O)c2ccccc2)on1 (stereo not given)	/	.	/	/	/	/
COc1ccccc1CNS(=O)(=O)c1c(C)[nH]c(C)c1C(=O)N1CCCC1	.	.	.	.	.	/
CC(C)S(=O)(=O)C1=NSC2=NC(=O)/C(=C\c3ccc(-c4ccccc4)o3)C(=N)N21	.	106	.	.	/	68
O=C1N/C(=C\c2ccc(O)cc2)C(=O)c2ccccc21	.	73	.	.	.	.
O=C(CSc1nc2ccccc2s1)Nc1ccc(N2CCOCC2)c(Cl)c1	.	90.0	.	.	.	83.5
Cc1nn(C)c(Cl)c1NC(=O)OCc1ccc(Cl)cc1Cl	.	86.7	.	.	.	91.8
OC(c1ccccc1)(c1nc(-c2ccc(Cl)cc2)cs1)C(F)(F)F (stereo not given)	/	.	/	/	/	/
CCOC1=C2CN(S(=O)(=O)c3ccc(C)cc3)C(c3ccccc3)CC2N(S(=O)(=O)c2ccc(C)cc2)C(c2ccc(Br)cc2)C1 (stereo not given)	/	.	/	/	/	/
COc1ccc(C)cc1NC(=O)C/C(C)=N/NC(=O)Cc1cccc2ccccc12	.	.	.	/	.	/
SMILES	Calb FLC	MPTP inh	Beta cell apopt	CSC inhib	Mdm2-MdmX inh	MPTP counter	others
S=C(NCCc1ccc(Cl)cc1)NC1CCCC1	.	52.9	.	.	.	77.8
Cc1nnsc1SCCNC(=O)Nc1ccc(Cl)cc1	.	88.1	.	.	.	90.2
Cc1[nH]n(-c2ncc(-c3ccc(Cl)cc3)s2)c(=O)c1C(c1ccc(Cl)cc1)C(C#N)C#N (stereo not given)	.	98	.	96	.	.
C=CCS/C(N)=N\N=C\c1cc(Br)cc([N+](=O)[O-])c1O	.	52.9	.	.	.	50.6
O=C(Cc1csc(NC(=O)Nc2cccc(Cl)c2)n1)NC1CCCC1	.	78.6	/	.	.	73.1
CC(C)c1ccc(N(CC(=O)NCc2ccco2)C(=O)CCC(=O)Nc2ccccn2)cc1	.	.	.	.	.	/
O=C(NC(NNc1ccc([N+](=O)[O-])cc1)(C(F)(F)F)C(F)(F)F)c1ccc(Cl)cc1	?	98	.	.	.	78

Screening results as filed in PubChem BioAssay.
